# Results reported in PubChem BioAssay AID588453 (National Center for Advancing Translational Sciences (NCATS), 2011).
# In all, about 390,000 compounds went through this assay and about 4,000 (1%) were called active. Entries that show only a call come without a potency. Roughly 4% stayed inconclusive and do not appear here. Calls follow the shape of the dose curve; as a rule, active = well fitted inhibition curve with a large enough effect; inconclusive = small, poorly fitted or top-dose-only effect; inactive = no such curve, though single readings can be large or run the other way. For the sample, actives were picked, then their nearest neighbours and some compounds at random.
# Target: Thioredoxin reductase 1, cytoplasmic (Rattus norvegicus) (UniProt O89049)
# Assay: qHTS Assay for Inhibitors of Mammalian Selenoprotein Thioredoxin Reductase 1 (TrxR1): qHTS; also: nearly all actives have a fitted effect of over 65% in size
# Details: recombinant rTrxR1, NADPH fluorescence consumption, selenite substrate; series mostly up to 114 µM
# Procedure, shortened: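 Rat TrxR1 (90 nM in the dispensed reagent) was pre-reduced with 400 uM NADPH for 5 min at room temperature, then incubated with compound for 15 min. After 400 uM selenite was added, NADPH fluorescence (Ex 340/Em 450 nm) was followed for 8 min.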
# Potency is read from the fitted curve at half-maximal effect.
# Sequence of Thioredoxin reductase 1, cytoplasmic (Rattus norvegicus) (O89049 whole entry, looked up): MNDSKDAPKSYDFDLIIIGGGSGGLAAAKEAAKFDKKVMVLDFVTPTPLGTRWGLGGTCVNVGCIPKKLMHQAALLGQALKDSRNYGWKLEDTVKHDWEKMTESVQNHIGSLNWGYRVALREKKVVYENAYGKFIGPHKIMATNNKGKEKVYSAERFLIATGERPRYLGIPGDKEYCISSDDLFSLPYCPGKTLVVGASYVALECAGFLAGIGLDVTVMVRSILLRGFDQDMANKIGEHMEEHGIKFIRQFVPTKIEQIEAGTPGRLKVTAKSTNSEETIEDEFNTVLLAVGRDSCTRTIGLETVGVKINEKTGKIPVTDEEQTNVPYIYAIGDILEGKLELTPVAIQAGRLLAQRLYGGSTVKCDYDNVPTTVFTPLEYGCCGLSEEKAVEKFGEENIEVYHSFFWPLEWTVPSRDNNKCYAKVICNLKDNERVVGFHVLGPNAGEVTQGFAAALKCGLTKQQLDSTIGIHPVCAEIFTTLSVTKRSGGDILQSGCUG
row,Compound,Potency
1,CCOc1ccc(C(CC(=O)O)NC(=O)COc2ccccc2)cc1 (centres undefined),inactive
2,N#Cc1ccc[n+](CC(=O)c2ccc(F)cc2)c1,inactive
3,COc1ccc(-c2nc(CS(=O)CC(=O)NCc3cccnc3)c(C)o2)cc1OC (centres undefined),inactive
4,COc1cccc(N2CC(NC(=O)/C=C\c3ccccc3)CC2=O)c1 (centres undefined),inactive
5,O=S(=O)(c1ccc(Cl)cc1)c1nnn2c1nc(NC1CCCC1)c1sccc12,inactive
6,Cc1cccc(CSc2nc3ccncc3n2CC(=O)N(C)C2CCCCC2)c1,inactive
7,Nc1nc(N)c(N=O)c(N)n1,inactive
8,Cc1cccc(C(=O)O)c1[N+](=O)[O-],inactive
9,CCn1c(CNc2ccc(OC)cc2)nnc1SCC(=O)c1ccc(OC)cc1,inactive
10,c1ccc(CSc2nnc(-c3ccco3)c(-c3ccco3)n2)cc1,2.51 µM (active)
11,CCOc1ccc(C(C)NC(=O)CN2C(=O)NC3(CCCCC3)C2=O)cc1OCC (centres undefined),inactive
12,CCOC(=O)c1c(C)oc2nc(C)nc(Nc3ccc(CC)cc3)c12,inactive
13,CC(CCc1ccccc1)NC(=O)c1cnc(Cl)c(Cl)c1 (centres undefined),inactive
14,O=C(Cn1c[n+](CC(=O)c2ccc([N+](=O)[O-])cc2)cn1)c1ccc([N+](=O)[O-])cc1,inactive
15,O=C(O)/C(=C/c1c(C(=O)O)[nH]c2cc(Cl)cc(Cl)c12)c1ccccc1,inactive
16,Cc1cccc(CN2Cc3cccc4c3[C@H](C=CC4)CC2=S)c1,inactive
17,O=S(=O)(Nc1ccc2nc(-c3ccco3)[nH]c2c1)c1ccccc1,56.2 µM (active)
18,Cc1cccc([C@H]2[C@@H]3C=CC[C@@H](C)[C@@H]3C(=O)N2Cc2ccccc2)c1,inactive
19,COc1ccccc1-n1c(-c2cc(-c3ccco3)[nH]n2)n[nH]c1=S,44.7 µM (active)
20,COc1ccc(-c2nc(CN3CCN(c4ncccn4)CC3)c(C)o2)cc1C,inactive
21,Oc1ccc(Br)cc1C1C=C(c2ccc3c(c2)OCO3)NC(c2ccc(Cl)cc2)N1 (centres undefined),inactive
22,O=S(=O)(Nc1ccc2nc(-c3cccc(Cl)c3)oc2c1)c1ccccc1,inactive
23,C=C(C)C(=O)O[C@H]1C/C(C)=C\C(=O)/C=C(\C)[C@H](O)[C@@H]2OC(=O)C(=C)[C@@H]21,39.8 µM (active)
24,COc1cc(OC)cc(C(=O)Nc2ccc(-c3nc4ccccc4o3)c(O)c2)c1,28.2 µM (active)
25,CCOc1ccc(N2C(=O)CN(c3cccc4ccccc34)C2=S)cc1,inactive
26,C=CCN1C(=O)C(O)(CC(=O)c2ccccn2)c2ccccc21 (centres undefined),inactive
27,CCOc1ccc(C2CC(=O)c3c([nH]c(C(=O)OCc4ccccc4)c3C)C2)cc1 (centres undefined),inactive
28,CC1CCCN(Cc2c(O)ccc3c(=O)c(Oc4ccc(C(C)(C)C)cc4)c(C(F)(F)F)oc23)C1 (centres undefined),inactive
29,Fc1cc(Br)ccc1NC(=S)Nc1cccnc1,50.1 µM (active)
